Assay results published in the supplement of paper PMC11732987, “Enantioselective OTUD7B fragment discovery through chemoproteomics screening and high-throughput optimisation” (Communications Chemistry, 2025).
Values without a mark were called inactive.

These compounds were tested against T1, VCPIP1 (UniProt Q96JH7) (assay: log2 ratio of Biotin-Ahx-Ub-VS probe labelling (fragment/DMSO); higher = less target engagement (more negative = stronger competition), active = hit call of the paper (q ≤ 0.05, log2 ratio ≤ -1)). Details: compound concentration: 200 uM; treatment time: 3 h.
T1 sequence (whole entry): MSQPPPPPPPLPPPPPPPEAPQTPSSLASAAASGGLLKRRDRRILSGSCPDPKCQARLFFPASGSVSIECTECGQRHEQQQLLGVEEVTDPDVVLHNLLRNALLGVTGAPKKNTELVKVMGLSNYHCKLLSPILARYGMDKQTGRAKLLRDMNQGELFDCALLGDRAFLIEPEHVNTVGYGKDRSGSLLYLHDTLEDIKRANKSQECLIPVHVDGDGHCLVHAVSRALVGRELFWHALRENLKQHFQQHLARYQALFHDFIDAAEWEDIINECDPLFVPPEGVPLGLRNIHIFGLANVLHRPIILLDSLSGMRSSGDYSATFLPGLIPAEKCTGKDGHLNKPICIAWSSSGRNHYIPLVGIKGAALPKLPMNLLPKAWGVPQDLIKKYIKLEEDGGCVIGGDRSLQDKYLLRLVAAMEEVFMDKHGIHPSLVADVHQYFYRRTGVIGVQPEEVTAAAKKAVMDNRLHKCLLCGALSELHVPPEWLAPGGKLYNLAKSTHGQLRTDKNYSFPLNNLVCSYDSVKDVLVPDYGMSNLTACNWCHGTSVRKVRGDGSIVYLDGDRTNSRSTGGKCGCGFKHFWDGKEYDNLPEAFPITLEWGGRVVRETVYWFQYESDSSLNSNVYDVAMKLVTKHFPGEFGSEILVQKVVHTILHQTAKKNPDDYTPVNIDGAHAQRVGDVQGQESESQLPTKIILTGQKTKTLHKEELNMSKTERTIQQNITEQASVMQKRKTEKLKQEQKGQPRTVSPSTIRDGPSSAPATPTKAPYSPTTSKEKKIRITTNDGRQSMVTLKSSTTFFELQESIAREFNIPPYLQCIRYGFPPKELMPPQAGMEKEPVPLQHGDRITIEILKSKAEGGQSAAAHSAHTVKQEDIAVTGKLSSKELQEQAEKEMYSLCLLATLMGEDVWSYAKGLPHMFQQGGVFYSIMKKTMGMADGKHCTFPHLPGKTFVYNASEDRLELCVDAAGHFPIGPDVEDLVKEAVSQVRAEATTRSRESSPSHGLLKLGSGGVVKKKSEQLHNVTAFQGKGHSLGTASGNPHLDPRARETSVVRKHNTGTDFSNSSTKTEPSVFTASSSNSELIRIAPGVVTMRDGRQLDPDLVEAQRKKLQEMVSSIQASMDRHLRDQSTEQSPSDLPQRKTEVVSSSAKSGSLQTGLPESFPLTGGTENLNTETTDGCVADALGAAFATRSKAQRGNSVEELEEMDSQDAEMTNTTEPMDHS
Procedure: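 Competitive ABPP in HEK293T cell lysate. Lysates were treated with each chloroacetamide fragment at 200 µM for 3 h, then with Biotin-Ahx-Ub-VS (0.5 µM, 1 h), NeutrAvidin-enriched and analysed by diaPASEF LC-MS/MS. Protein LFQ was median-normalised; average log2 ratio is fragment/DMSO from an unpaired t-test (n=3 treated, n=44 DMSO). Hits: q ≤ 0.05, log2 ratio ≤ -1, unique peptides ≥ 2.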

Compound | log2 ratio of Biotin-Ahx-Ub-VS probe labelling
O=C(CCl)N1CCC(C(=O)N2CCCC2)CC1 | -0.191
O=C(CCl)NCC(=O)N1CCCC1 | -0.323
O=C(CCl)NCc1cccc(F)c1 | -1.16 (active)
O=C(CCl)N1CCN(c2nc3ccccc3o2)CC1 | -0.288
Cl.O=C(CCl)N[C@H]1C[C@@H](n2cccn2)C1 | -0.848
O=C(CCl)Nc1ccc(Cl)c(F)c1 | -1.86 (active)
CN1c2ccccc2C(NC(=O)CCl)CS1(=O)=O (configuration not stated) | -2.14 (active)
